PubChem BioAssay (EPA / NIEHS)
Values joined by “and” are separate entries in the source; they are usually repeats but may differ in a detail not shown here. Identical values can stand only once. Results filed as inconclusive are left out. The source holds several records for some structures; these can differ, active in one and inactive in another. Active and inactive are the calls of the source. Rule for the calls: active = hit-call score of the fitted dose curve at least 0.9, where 1 is the maximum; inconclusive = response in the unintended direction; inactive = score below 0.9.

How the values were obtained:
[1] = ATG_XTT_Cytotoxicity: Cytotoxicity Assessment in the Attagene TRANS-FACTORIAL HepG2 Assay (AID 2283584);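 for AC50: cells exposed to compound for 24 h before reading; active means loss of viability signal versus DMSO baseline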
Summary of the method: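 Viability endpoint from XTT after 24 h chemical exposure of reporter-transfected human HepG2 liver cells; signal loss fitted relative to DMSO negative control.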

[2] = biological target: Cellular tumor antigen p53 (Homo sapiens) (UniProt P04637); test: TOX21_p53_BLA_p2_ratio: Tox21 HCT-116 p53 Agonism Beta-lactamase Assay, Ratio, Phase 2 (AID 2283592)
Summary of the method: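 Read-out is the blue/green (460/530 nm, 405 nm excitation) ratio after 2 h CCF4-AM loading, fitted as gain versus DMSO. Compounds, pinned at 217-fold dilution from DMSO stocks, stayed 16 h on HCT-116 beta-lactamase reporter cells seeded 5 h earlier.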

[3] = TOX21_p53_BLA_p3_viability: Viability Assessment in the Tox21 HCT-116 p53 Agonism Beta-lactamase Assay, Phase 3 (AID 2283593);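 note: cells exposed to compound for 16 h before reading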
Summary of the method: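 Cellular ATP was quantified by CellTiter-Glo luminescence, read after 30 min at room temperature. Beforehand, HCT116 cells (4000/well) received compound 5 h post-seeding, 217-fold diluted from DMSO, then incubated 16 h at 37C.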

[4] = biological target: Cellular tumor antigen p53 (Homo sapiens) (UniProt P04637); test: TOX21_p53_BLA_p3_ratio: Tox21 HCT-116 p53 Agonism Beta-lactamase Assay, Ratio, Phase 3 (AID 2283596)
Summary of the method: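 Cells were seeded at 4000/well, rested 5 h at 37C, then dosed with DMSO compound solutions (217-fold dilution) for 16 h. CCF4-AM substrate was loaded for 2 h at room temperature, and the 460/530 nm emission ratio was fitted for gain of signal versus DMSO.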

[5] = TOX21_p53_BLA_p4_viability: Viability Assessment in the Tox21 HCT-116 p53 Agonism Beta-lactamase Assay, Phase 4 (AID 2283597);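 note: hits lower the luminescence signal meaning cytotoxicity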
Summary of the method: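 Cytotoxicity as reduced cellular ATP (CellTiter-Glo luminescence, 30 min room temperature), measured in the same wells following the CCF4 FRET p53 reading. Human HCT-116 cells received compounds in DMSO (217-fold dilution) for 16 h.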

[6] = biological target: Cellular tumor antigen p53 (Homo sapiens) (UniProt P04637); test: TOX21_p53_BLA_p5_ratio: Tox21 HCT-116 p53 Agonism Beta-lactamase Assay, Ratio, Phase 5 (AID 2283599)
Summary of the method: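 Beta-lactamase reporter ratio (blue 460 nm over green 530 nm, 405 nm excitation) after 2 h CCF4-AM loading, in HCT-116 cells exposed 16 h at 37 C to compounds pinned at 217-fold dilution. Increases relative to DMSO baseline scored.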

[7] = TOX21_p53_BLA_p5_viability: Viability Assessment in the Tox21 HCT-116 p53 Agonism Beta-lactamase Assay, Phase 5 (AID 2283600)
Summary of the method: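 Viability came from CellTiter-Glo ATP luminescence, read after 30 min at room temperature. Before this, HCT-116 p53-bla cells (4000/well) had 16 hours of compound exposure at 37C, with DMSO stocks diluted 217-fold on transfer.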

[8] = biological target: Cellular tumor antigen p53 (Homo sapiens) (UniProt P04637); test: TOX21_p53_BLA_p4_ratio: Tox21 HCT-116 p53 Agonism Beta-lactamase Assay, Ratio, Phase 4 (AID 2283601)
Summary of the method: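 Signal is the blue/green (460nm/530nm) ratio of cleaved versus uncleaved CCF4-AM substrate, read after 2 h substrate loading. Cells were HCT116 carrying the p53-responsive beta-lactamase reporter, dosed 16 h at 37C, 5% CO2; CellTiter-Glo measured in parallel.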

[9] = tested on: Thyroperoxidase (TPO), gene 54314; test: CCTE_Simmons_AUR_rTPO: CCTE's Amplex UltraRed Assay for Thyroperoxidase (TPO) Inhibition, Simmons Lab (AID 2283662);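 for AC50: potency for loss of signal meaning inhibition of peroxidase activity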
Summary of the method: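 Endpoint is decreased Amplex UltraRed fluorescence after a 30-min, 37C reaction of rat thyroid microsomes with 300 uM H2O2. Eight test concentrations (5 nM–87.5 uM final) in 0.5% DMSO, three biological replicates each.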

Measured: AC50

Sequence of Cellular tumor antigen p53 (Homo sapiens) (P04637 whole entry, looked up): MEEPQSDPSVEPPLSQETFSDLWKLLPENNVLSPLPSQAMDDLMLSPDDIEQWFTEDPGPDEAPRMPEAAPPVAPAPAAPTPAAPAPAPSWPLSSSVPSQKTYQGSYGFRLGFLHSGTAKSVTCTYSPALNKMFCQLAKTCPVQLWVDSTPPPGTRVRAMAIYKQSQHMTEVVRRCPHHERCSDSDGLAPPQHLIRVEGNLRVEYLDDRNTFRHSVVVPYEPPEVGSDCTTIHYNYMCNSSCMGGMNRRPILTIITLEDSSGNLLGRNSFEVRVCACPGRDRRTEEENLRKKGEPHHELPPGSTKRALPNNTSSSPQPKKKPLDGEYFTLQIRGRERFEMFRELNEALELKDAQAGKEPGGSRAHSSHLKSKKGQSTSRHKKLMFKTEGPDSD

C=C(C)CCCC
inactive: [1]

CC(C)(C)C(=O)C1C(=O)c2ccccc2C1=O
inactive: [1] | [2] | [3] | [5] | [6] | [7] | [8]
active: [3] 62 µM | [4] 42.7 µM and 35.6 µM | [6] 67.3 µM

CCCCC(CC)COC(=O)c1ccc(N(C)C)cc1 (centres undefined)
not listed: [9]
inactive: all other assays above

CC(C)OC(=O)COc1ccc(Cl)cc1Cl
not listed: [9]
inactive: all other assays above

CC(C)=CCCC(C)O (centres undefined)
inactive: [1]

Brc1nc2ccccc2s1
not listed: [9]
inactive: all other assays above

c1ccc(C[P+](c2ccccc2)(c2ccccc2)c2ccccc2)cc1
inactive: [1]

O=C=Nc1cccc2c(N=C=O)cccc12
inactive: [1]

CCc1ccc(C)nc1
inactive: [1]

Brc1ccccn1
inactive: [1]

F[Si-2](F)(F)(F)(F)F
not listed: [9]
inactive: all other assays above

CC(C)OC=O
inactive: all assays above

COCCOCCC[Si](C)(O[Si](C)(C)C)O[Si](C)(C)C
inactive: [1]

N#CCCOCCC#N
inactive: [1]

CCCCCC/C=C/CCCCCCCC(=O)O
not listed: [9]
inactive: all other assays above

CO[Si](CCCOCC1CO1)(OC)OC (centres undefined)
active: [2] 86.5 µM
not listed: [9]
inactive: all other assays above

CCC(Cc1c(I)cc(I)c(N)c1I)C(=O)O (centres undefined)
active: [5] 69.9 µM
inactive: [1] | [2] | [3] | [4] | [5] | [6] | [7] | [8]

Oc1ccc(C2(c3ccc(O)c(C4CCCCC4)c3)CCCCC2)cc1C1CCCCC1
active: [1] 33.8 µM

CC(=O)c1ccccc1N
inactive: [1]

CCC/C=C/CO
not listed: [3] | [5] | [9]
inactive: all other assays above

OCC1CCCO1 (centres undefined)
not listed: [1] | [4] | [9]
inactive: all other assays above

O=c1[nH]cccc1O
inactive: [1]
active: [9] 0.115 µM

COC(=O)c1ccc(C=O)cc1
not listed: [3] | [5] | [9]
inactive: all other assays above

Cc1ccc(O)c(-n2nc3ccccc3n2)c1
inactive: all assays above

CCOC(=O)C1CC(=O)C(=C(O)C2CC2)C(=O)C1 (centres undefined)
inactive: [2] | [4] | [5] | [7] | [8]

CCCCCCCCn1sc(Cl)c(Cl)c1=O
inactive: [6] | [7] | [8]
active: [1] 31.5 µM | [3] 40.7 µM | [4] 21.7 µM | [5] 80.4 µM

C=CCOC(=O)CC(C)C
not listed: [4] | [9]
inactive: all other assays above

CC(O)C#CC(C)O (centres undefined)
not listed: [1] | [9]
inactive: all other assays above

CN(N=O)C(=O)N[C@@H]1[C@@H](O)[C@H](O)[C@@H](CO)O[C@@H]1O
not listed: [1] | [9]
inactive: all other assays above

Cc1cc(=O)[nH]c(C(C)C)n1
not listed: [1] | [9]
inactive: all other assays above

O=S(=O)(O)c1ccc(Cl)cc1
inactive: [1] | [5] | [7] | [8]

O=c1cccc[nH]1
inactive: [1] | [9]

CC(=O)CCC(C)C
not listed: [1] | [9]
inactive: all other assays above

CC(C)(C)c1cc(Cc2cc(C(C)(C)C)c(O)c(C(C)(C)C)c2)cc(C(C)(C)C)c1O
active: [9] 12.1 µM
inactive: [1]

CCC(=O)OC(C)c1ccccc1 (centres undefined)
not listed: [3] | [5] | [9]
inactive: all other assays above

CC(C)CC=C(C=O)c1ccccc1
inactive: [3] | [4] | [5] | [8]

CCOC(OCC)OCC
inactive: [1] | [3] | [6] | [7]

O=C1c2c(O)ccc(Nc3ccc(CCO)cc3)c2C(=O)c2c([N+](=O)[O-])ccc(O)c21
inactive: [1] | [2] | [5] | [6] | [8]

CCCCOC(=O)[C@H](C)O
inactive: [2] | [4] | [6] | [7] | [8]

CCCCCCCC/C=C\CCCCCCCC(=O)N(C)CC(=O)O
active: [1] 128 µM | [2] 51.5 µM | [3] 45.1 µM | [4] 81.1 µM | [5] 83.3 µM | [6] 79.6 µM | [7] 43.7 µM | [8] 83.7 µM | [9] 16.4 µM

CSc1ccc(Cl)cc1
not listed: [1] | [9]
inactive: all other assays above

CC(C)CCCC(C)CCO (centres undefined)
not listed: [4] | [5] | [9]
inactive: all other assays above

Cc1ccc2c(c1)OCC(=O)CO2
inactive: [1] | [2] | [4] | [5] | [8]

CCCCCCCCCCCCCCCCC
inactive: [3] | [4] | [6] | [8]

O=C(c1ccccc1)c1ccc(O)cc1O
active: [9] 6.04 µM and 5.41 µM
not listed: [7]
inactive: all other assays above

Cc1ccc([N+](=O)[O-])c(C)c1
not listed: [5] | [9]
inactive: all other assays above

Cc1ccc(O)cn1
inactive: [1] | [9]

CCOC(=O)CCC(C)=O
inactive: [2] | [4] | [6] | [7] | [8]

CCCCCCCCCCCCCC[P+](CCCC)(CCCC)CCCC
active: [1] 8.53 µM | [9] 47.9 µM

CCN=C1C=CC(=C(c2ccc(N(CC)CC)cc2)c2ccc(N(CC)CC)cc2)c2ccccc21
active: [2] 0.559 µM | [3] 66.1 µM | [4] 2.8 µM | [5] 45.9 µM | [6] 57.2 µM | [7] 69.4 µM | [8] 50 µM | [9] 33.4 µM

CC(C)Nc1ccc(NC(C)C)c2c1C(=O)c1ccccc1C2=O
inactive: [2] | [4] | [6] | [7] | [8]

CCC(C)CO (centres undefined)
not listed: [5] | [9]
inactive: all other assays above
